Sampled rows, rich in hits. Any-hit rate of the full collection: about 11%.
IMPase inh – qHTS Assay for Identifying the Cell-Membrane Permeable IMPase Inhibitors; Inositol monophosphatase 1 (Rattus norvegicus), P97697; AID 901, 2007; CHO-M1 cells, IP1 accumulation, HTRF TR-FRET ratio; 120,000 tested, under 10 active; inhibition (IP1 accumulation), % at 46.1 µM; active = well fitted curve in the direction sought with a large enough effect in the signal ratio, not every such curve was filed as active; inconclusive = small, poorly fitted or top-dose-only effect, or a change in a side signal; inactive = no such curve, though single readings can be large or run the other way; the % refers to the signal ratio;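 also: cells stimulated with carbachol in lithium chloride buffer; plate controls were DMSO basal wells for no effect and reference inhibitor wells for full effect; higher means more IMPase inhibition seen as more IP1 and lower FRET ratio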
Target sequence (P97697 whole entry, looked up): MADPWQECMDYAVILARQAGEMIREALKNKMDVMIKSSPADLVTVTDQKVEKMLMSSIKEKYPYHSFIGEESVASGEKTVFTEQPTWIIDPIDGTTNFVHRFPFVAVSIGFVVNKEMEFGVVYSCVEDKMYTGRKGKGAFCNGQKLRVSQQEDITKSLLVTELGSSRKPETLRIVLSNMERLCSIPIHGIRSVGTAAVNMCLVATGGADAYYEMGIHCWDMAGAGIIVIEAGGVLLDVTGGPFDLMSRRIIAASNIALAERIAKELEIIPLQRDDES
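In this qHTS, compounds (final up to 46 uM) act on CHO-M1 cells that are then activated through the M1 receptor with carbachol, in pH 7.4 buffer containing 50 mM LiCl, for 30 min. IP1 accumulation is quantified by the IP-One immunoassay.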
ALDH1A1 inh – qHTS Assay for Inhibitors of Aldehyde Dehydrogenase 1 (ALDH1A1); Aldehyde dehydrogenase 1A1 (Homo sapiens), P00352; Purified ALDH1A1, NADH fluorescence, propionaldehyde substrate; Potency, µM (series often up to 75.3 µM), inactives show at the top dose activity, negative = inhibition, actives largely listed as inhibitors; 7.3% of 220,000 active;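 also: potency is read from the fitted curve at half-maximal effect; plate controls were no enzyme wells and a reference inhibitor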
IMPase Li inh – qHTS Assay for Identifying the Cell-Membrane Permeable IMPase Inhibitors: Potentiation with Lithium; CHO-M1 cells, IP1 TR-FRET (IP-One), carbachol + lithium; 0.35% of 210,000 active; Potency, µM (series often up to 59.4 µM), without a hit: top-dose activity, negative = IMPase inhibition, most hits filed as inhibitors; active = well fitted curve in the direction sought with a large enough effect; inconclusive = small, poorly fitted or top-dose-only effect, or another doubt; inactive = no such curve, though single readings can be large; an effect the other way counts as inactive or inconclusive;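 also: IP1 builds up when IMPase is blocked and the TR-FRET signal falls; potency is read from the fitted curve at half-maximal effect; plate controls were basal vehicle for no effect and high inhibitor control for full effect; nearly all actives have a fitted effect of over 50% in size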
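CHO cells stably expressing M1 receptor (2000/well, cultured 16–30 h) treated 30 min at 37C with compound plus low lithium. Cytosolic IP1 by TR-FRET (665/620 ratio and 620 channel) after 10 min lysis; AC50 by Hill fit.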
PNC assembly inh – High Content Assay for Compounds that inhibit the Assembly of the Perinucleolar Compartment. PC3M PTB-GFP, PNC prevalence imaging, 16 h; stronger effect = lower value. activity change (PNC), negative = inhibition, % at 10 µM. 3.1% of 140,000 active. AID 2417, 2010;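 active = readout at or below -70, meaning at least 70% loss of cells showing the perinucleolar compartment, a nuclear body marking cancer cells; inconclusive = readout between -30 and a set limit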;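 also: plate controls were DMSO wells for no effect and camptothecin positive control wells for full effect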
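PC3M cells stably expressing PTB-GFP, 750–1000 cells/well, treated 16 h at 37 °C with compound (23 nl of library stock), in duplicate. After paraformaldehyde fixation and Hoechst stain, imaged at 20x; PNC prevalence scored by image analysis.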
NPSR antag – qHTS Assay for Antagonists of the Neuropeptide S Receptor: cAMP Signal Transduction; CHO-NPSR cells, cAMP TR-FRET, antagonist mode; Potency, µM (titrated, usually from 38.3 µM), inactives show at the highest dose activity change, negative = inhibition, usual class: inhibitors; 1% of 220,000 active; AID 1461, 2008; active = well fitted curve in the direction sought with a large enough effect; inconclusive = small, poorly fitted or top-dose-only effect, or another doubt; inactive = no such curve, though single readings can be large; an effect the other way counts as inactive or inconclusive; also: potency is read from the fitted curve at half-maximal effect; nearly all actives have a fitted effect of over 50% in size
HPGD block – qHTS Assay for Inhibitors of HPGD (15-Hydroxyprostaglandin Dehydrogenase). 15-hydroxyprostaglandin dehydrogenase [NAD(+)] (Homo sapiens), P15428. purified HPGD, NADH fluorescence kinetic, PGE2 substrate. Potency, µM, for the others: at the highest dose activity change, negative = inhibition, most hits filed as inhibitors. 4.3% of 150,000 active; also: potency is read from the fitted curve at half-maximal effect
Target sequence (P15428 whole entry, looked up): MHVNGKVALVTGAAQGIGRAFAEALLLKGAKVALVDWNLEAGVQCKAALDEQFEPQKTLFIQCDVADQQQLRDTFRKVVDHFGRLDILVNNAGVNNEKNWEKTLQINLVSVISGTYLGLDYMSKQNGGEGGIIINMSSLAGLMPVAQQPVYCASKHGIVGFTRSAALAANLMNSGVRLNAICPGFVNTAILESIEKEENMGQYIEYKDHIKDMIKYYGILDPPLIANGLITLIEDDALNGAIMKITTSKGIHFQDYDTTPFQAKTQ
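20 nM HPGD preincubated 15 min at room temperature with compound in 50 mM Tris-HCl pH 8, 0.01% Tween 20. Started with 1 mM NAD+ and 30 uM prostaglandin E2; NADH fluorescence (360/450 nm) read 5 times over 30-s intervals, last minus first.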
The depositor's hits bear a star; ? = inconclusive; / = not tested or not shown; [ ] = dose if it differs, or a comment. Unless noted, calls follow the shape of the dose curve; as a rule, active = well fitted inhibition curve with a large enough effect (not every such curve was filed as active); inconclusive = small, poorly fitted or top-dose-only effect, or another doubt; inactive = no such curve, though single readings can be large or run the other way. Unless noted, % is scaled to controls: 0 for no effect and ±100 for the full control effect.

SMILES | IMPase inh | ALDH1A1 inh | IMPase Li inh | PNC assembly inh | NPSR antag | HPGD block
CC1=NN(c2ccccc2)C(=O)C1 | 7 | 10µM* | 4% | 14 | -6% | 5%
Cc1ccc(-n2c(SCC(=O)c3c(N)n(C)c(=O)n(C)c3=O)nc3sc4c(c3c2=O)CCCC4)c(C)c1 | / | 1% | 6% | ? | 8% | -25%
CN(C)CCC(=O)c1ccc(F)cc1 | / | / | / | / | 9% | /
COc1cccc(NC=C2C(=O)OC3(CCCCC3)OC2=O)c1 | 6 | 1.6µM* | 14%[38.3 µM] | 22 | -24%[46.1 µM] | -24%
COc1ccc(OC)c(NC(=O)Cc2coc3ccc(C)cc23)c1 | -3 | -1% | 20%[38.3 µM] | 36 | -13%[46.1 µM] | -10%
c1ccc2c(c1)CCN(c1nc3cc4c(cc3s1)OCO4)C2 | -2 | 25µM* | 37%[38.3 µM] | ? | 12%[46.1 µM] | 32µM*
CCOC(=O)c1nnn(CC(=O)Nc2cccc(OC)c2)c1C(=O)OCC | 2 | 2% | -1%[38.3 µM] | 29 | -12%[46.1 µM] | -13%
CS(=O)c1ccccc1COC(=O)Nc1ccc(Cl)cc1 (stereo not drawn) | 4[1.84 µM] | ? | 37%[38.3 µM] | -80* | -20%[46.1 µM] | -22%
C[C@H]1CC[C@H]2C(=O)N3[C@H](c4ccccc4Br)[C@@H](C)CC[C@H]3C(=O)N2[C@@H]1c1ccccc1Br | / | ? | 23% | 17 | -46% | -7%
CC(=O)Nc1ccc(S(=O)(=O)N2CCN(CC3CC4C=CC3C4)CC2)cc1 (stereo not drawn) | / | 4.5µM* | 17% | / | -14% | /
CCc1ccc(NC(=O)C2(C)Cc3ccccc3C(=O)O2)cc1 (stereo not drawn) | / | -2% | -2% | / | 16% | /
Cn1c(N)c(C#N)c2c(c1=S)CSC(C)(C)C2 | -1 | ? | -5%[38.3 µM] | ? | 4%[7.67 µM] | -12%
CN(C)C(=O)c1ccc(NC(=O)c2cncc(Br)c2)cc1 | 3 | 6% | 4% | -100* | 2%[46.1 µM] | -25%
CN(C)S(=O)(=O)c1cccc(NC(=O)Cn2cnc3ccccc3c2=O)c1 | 3 | -7% | -7%[38.3 µM] | -19 | -11%[46.1 µM] | -19%
CC(NC(=O)C12CC3CC(CC(C3)C1)C2)c1ccc2c(c1)OCCO2 (stereo not drawn) | 1 | -7% | 11%[38.3 µM] | 31 | -11%[46.1 µM] | -15%
COc1ccccc1CNC(=O)C(C)Sc1ccsc1[N+](=O)[O-] (stereo not drawn) | / | 3% | 8% | / | -10% | /
COc1ccc(N2C(=O)CC(Nc3ccc(C)cc3)C2=O)cc1 (stereo not drawn) | 6 | -3% | -7%[38.3 µM] | 13 | -3%[46.1 µM] | -11%
CC(C)C(=O)NNc1nc2ccccc2s1 | 3 | 18% | 7% | -19 | 6%[46.1 µM] | -19%
CC(=O)N1CCC(=NNC(=O)CSc2cc(C)c(Br)cc2C)CC1 | -3 | ? | -2% | ? | 16% | 25µM*
Cc1ccc(S(=O)(=O)C2(C(=O)N3CCCCCC3)CC2)cc1 | 4 | 7.1µM* | -3%[38.3 µM] | -28 | ? | 13µM*
Cc1nn(-c2cccc(Cl)c2)c(Cl)c1/C=N/NC(=O)c1cccnc1 | / | -1% | 9% | -86* | -22% | -2%
O=[N+]([O-])c1cc(CN2CCCC2)c2cccnc2c1O | / | -6% | 3% | 8 | 3% | -9%
COc1ccc(N=C2NC(=O)C(CC(=O)NCCc3ccc(OC)c(OC)c3)S2)cc1 (stereo not drawn) | / | 11µM* | 7% | / | 4% | /
O=c1nc(/C=C/c2cc([N+](=O)[O-])ccc2Cl)cc(C(F)(F)F)[nH]1 | 1 | ? | 25%[38.3 µM] | -27 | ? | 3.2µM*
O=c1[nH]c(CSc2ncccn2)nc2c1cnn2-c1ccccc1 | / | ? | 4% | 48 | 7% | -22%
CCOC(=O)N1CCN(C(=O)C(=O)NNC(=O)COc2ccc(Cl)cc2)CC1 | 10 | 9% | -4% | -1 | -5%[46.1 µM] | -3%
O=C(CC1SC(=O)N(c2ccccc2)C1=O)Nc1ccc(Cl)cc1 (stereo not drawn) | / | / | / | / | -1%[7.67 µM] | /

Compound activity deposited in PubChem BioAssay by National Center for Advancing Translational Sciences (NCATS).
